Test results taken from PubChem BioAssay AID504380 (National Center for Advancing Translational Sciences (NCATS), 2011).
The source made the active and inactive calls. No rule for the calls is given here.

Assay: RT-PCR Analysis of TSH-dependent transcripts in primary cultures of human thyrocytes
Conditions: RT-PCR mRNA levels, 48 h; DIO2 mRNA change: measured here: DIO2 transcript; NIS mRNA change: measured here: NIS transcript, concentration not given here; TG mRNA change: concentration not given here; TPO mRNA change: measured here: TPO transcript, concentration not given here; TSHR mRNA change: measured here: TSHR transcript, concentration not given here
Excerpt: TSH is an alpha/beta heterodimeric glycoprotein hormone secreted from the anterior pituitary gland which belongs to the glycoprotein hormone family. The actions of TSH are mediated by a seven-transmembrane receptor, which upon TSH binding couples preferentially to the G-alpha (s) protein (Gs), resulting in activation of adenylate cyclase and increase in cyclic adenosine 3', 5' monophosphate (cAMP). The TSH receptor (THSR) is mainly expressed in thyroid follicular cells and regulates their growth and function. This cell based assay was conducted on a TSHR transfected HEK 293 cell line, measuring cAMP stimulation using antibody-based Homogeneous Time Resolved Fluorescence (HTRF). Our goal is to identify small molecules that will inhibit (antagonize) the thyroid-stimulating hormone receptor (TSHR), a member of the 7 transmembrane-spanning receptor (7TMR) family of cell surface receptors. TSHR-mediated hyperthyroidism is important in thyroid pathology. The development of small molecule antagonists of TSHR may lead to therapeutic approaches for TSHR-mediated hyperthyroidism caused by constitutively activating mutations or stimulating auto-antibodies associated with Graves' disease. Graves' disease is the leading cause of hyperthyroidism and is caused by autoantibodies that stimulate TSHR (TsAbs) causing thyroid growth and unregulated overproduction of thyroid hormones and existing treatments have liabilities (agranulocytosis). In addition, TSHRs are known to be expressed in multiple extrathyroidal tissues including bone, brain, kidney, testis, fat and cells of the immune system but the role of the TSHR in these tissues is not clear. Therefore, TSHR antagonists/inverse agonists could be used as probes of extrathyroidal TSHR function. Finally, TSHR inverse agonists, which are a subclass of antagonists that inhibit agonist-independent (or basal or constitutive) TSHR signaling, could be used to inhibit TSH-independent signaling in patients with recurrent or metastatic thyroid cancer who are receiving thyroid hormone to suppress TSH. This assays looks for effects on TSH-dependent functions in primary human thyrocytes. Total RNA is purified using RNeasy Micro kits. RT-PCR is performed in 25-ul reactions using cDNA prepared from 100 ng or less of total RNA and Universal PCR Master Mix (Applied Biosystems). mRNA levels are measured using primers and probes from Applied Biosystems. Quantitative RT-PCR results are normalized to GAPDH to correct for differences in RNA input.
Thyroid tissue samples were collected from normal thyroid tissue from patients undergoing total thyroidectomy for thyroid cancer at the National Institutes of Health Clinical Center. Surgical specimens were maintained in Hanks' balanced salt solution (HBSS) on ice, minced into small pieces, and digested with 3 mg/ml collagenase type IV (Life Technologies). Monodispersed cells were plated in 10 ml DMEM with 10% FBS in 10-cm tissue culture dishes and incubated at 37C in a humidified5%CO2 incubator, and after 24 h, the primary cultures of adherent thyroid cells were obtained. For determination of thyroglobulin (TG), thyroid peroxidase (TPO), TSHR, sodium iodide symporter (NIS), or deiodinase type 2 (DIO2) mRNAexpression, thyrocytes were seeded into 12-well plates at a density of 1 x 10^5 cells per well. The cells were incubated in DMEM with 2% FBS and 1 mM 3-isobutyl-1-methylxanthine (IBMX) for 48 h in the presence or absence of compound.

Structure (SMILES) | DIO2 mRNA change [%] | TSHR mRNA change [%] | NIS mRNA change [%] | TG mRNA change | TPO mRNA change [%]
COc1ccc(C2Nc3ccccc3C(=O)N2Cc2ccco2)cc1COc1c(C)cccc1C (stereo not given) | 0 | -33 | -35 | -71% (active) | -40
